According to PubChem BioAssay AID1347426 (Functional Genomics Laboratory (NCATS/FGL), 2020):
In all, about 31,000 sequences went through this assay and about 1,400 (4.5%) were called active. Shown is part of a subset that was picked to be rich in actives. Values without a mark were called inactive.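 How the source made its calls: active means median seed-adjusted z-score above 1 or below -1; inactive means the rest.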

experiment: Novel Modifiers of Survival Motor Neuron (SMN) Protein: Gene Identification via Genome-wide siRNA Screen; conditions: HEK293T SMN2-luciferase reporter, siRNA knockdown, 72 h; actives lie on both sides;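 further: luminescence tracks full-length SMN protein made from the SMN2 reporter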
In short: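 siRNA screen, 10418 genes ×3 siRNAs; 1 pmol/well, lipid reverse transfection into HEK293T SMN2-luc reporter line. 72 h, 37 °C, 5% CO2; ONE-Glo readout. Data: neg-ctrl normalized, log10, MAD; hit = MAD >1.0 or < -1.0.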

Sequence | median seed-adjusted z-score
GGAGUUAAGAAUAUUAUGATT against VAMP8 | -0.184
GAUCAGGUGCUGUUCCAUATT against DGAT2L3 | 0.247
CAUGAACCCAGUGAAGAUATT against IRF6 | -1.79 (active)
CCAUGGAUUUUAUGAGGAATT against ECHDC1 | 0.554
GGUCAUGCAGAUUAUGUUATT against TUFM | 1.07 (active)
CAGACUAAACUAUAGCGAUTT against SENP6 | -1.03 (active)
CACAGGUAAUCAUACCCUATT against NDUFA9 | -0.325
CAGUGCUGUUAGAAUAAAATT against ZNHIT1 | -0.497
CCUUCUGUAGGAUGCAUUUTT against LY6G5B | -1.29 (active)
CAGAGACUGUUAUCCAUUUTT against SLC25A36 | 0.134
GGACUUUAUUCGGAAGCUUTT against DAPK2 | 0.268
GCAGAUUUUGAGCAACUGATT against TRIM5 | 0.0758
GCAGUAAUGUUGAUAUAGATT against VDAC3 | 0.646
CAGACUCUCCGAUCUCUGATT against NRIP3 | -0.699
GGAACUGCUGCAUUAGAUATT against ITCH | 0.199
GCAUCGAGCAGGAACAGAATT against ATP2B2 | 1.37 (active)
CAAACGAGGUGAACGAUGATT against PYGO1 | -1.23 (active)
GUGUGAAGGUAGACCGUGATT against SPATA20 | 0
CCUUGCUUGUGAGAGCAGATT against NPAS1 | -0.386
CACCAGGUCUGGAUAUUGATT against SF3A1 | -1.09 (active)
GCCUAAAUCCCAAAUCGAATT against CXCL11 | -0.135
GGAGGUUAAAGUGAAGAUUTT against MORF4L2 | 0.389
GAAUCAAUAUAAUCUAGCATT against UBE2Q2 | 0.146

Sequence | median seed-adjusted z-score
GCCUGCAAGUGAAGCGGAATT against PRMT1 | -0.596
GCAGCCUUGUCAUCGACAATT against PDLIM1 | -0.189
GCAGUACACUACCAACAGATT against ALAS1 | -1.15 (active)
GGUGAUGAGAGAUCCCAAUTT against PABPC4 | -0.42
GAGUAGCAGGAAAAACGAATT against SNX13 | 0.253
GCAUGCUGUUAGCCGAUAATT against TOMM70A | 0.0717
GCUUGACUUCAAAACUAAATT against SERPIND1 | 0.133
CAUGGUCACUGCUAGUGUATT against MBOAT1 | -1.22 (active)
AUACUGACUUCAUAGAAAATT against RGS2 | 0.00236
GAAGAUGACAUGUACCGUATT against XPA | 2.03 (active)
GCACCAUAGACUUUCGGGATT against HPCA | 0.12
GAGUCGUUGUCCAUCUUAATT against SR140 | 1.16 (active)
CUUCUACAGUGGUCACCUATT against VPS29 | -0.408
GGGUAACUGUUGAUAACCATT against POGK | 0.938
GGUUGUUGGUUGGACUGUUTT against GDE1 | -0.256
GCCCAUUUCAUCAACCUGATT against PRDM15 | 0.258
AGGAAGAAUUUAAUCCUGATT against CYP26A1 | 0.0569
CACUGACUAUUAUCAUUCATT against WHSC1L1 | -0.283
GAAGGAGUUUGCACAGAAATT against DHDH | 0.522
GAAAAUGACGGUUAUAAGATT against PMM2 | 0.448
CGUCAACGAUCGGAAGAAATT against TTLL9 | 0.0534
GAGUUGAAAAUGACAAUGATT against CLSTN1 | 0.0811
GUAUGGAGAUCUCUACGGATT against RYR3 | 0

Sequence | median seed-adjusted z-score
GAAUCAGAAUACGUAGGAATT against PCDHA2 | 0.803
CCAAGAGUGAUGCAGAGGATT against CABP4 | 0.146
CAAUUCUUAUUGACUCAUATT against IFNA1 | -0.625
GGUUCUCAGGAGCACCAGATT against OASL | 1.02 (active)
CUGCCGAACUUUUAAACAATT against MCHR2 | -0.658
UGGAAUACAUGGAUCAGAATT against HEPACAM | -0.063
GCGCUUUGGAGAUCCGAGATT against KLC3 | -0.156
GGAUGAGCAGUACCAGGCATT against PYCARD | 0.117
GCUGGAAUCUAACAAUAGATT against ROCK2 | -0.149
GGGCAGAAUUGGAAUGCGATT against CNTNAP4 | -0.414
GUUCAUAUGUGACAUCUUUTT against ZFP36L1 | -0.933
GCUGCUCCCGGAAAUGCAATT against ISOC2 | -0.599
CCAAAGAUAUCGGACCCUATT against PI4K2A | -0.486
CCUGAAAUCAUAGAGUUAATT against KCNMA1 | 0
CUACUGUUCUUGACCACAATT against DHX15 | 1.36 (active)
GACCUGCUCUGUAACCUCATT against NAALADL1 | -0.0444
CGUUCGGUCUGACGCAGUATT against LRP5 | -1 (active)
GCACUUUUCGAGGAGGAGATT against SLC12A7 | -0.0309
GCUAUAAGCCGAUAGUAGATT against 11-Sep | -0.245
GGUGAUUCAAGAUGCCCAATT against PXMP2 | -0.444
GUAUCAGAAUGAGAGUUCUTT against ACP2 | -0.00569
GCCUGACAGUGGUAUACAATT against COPZ1 | -1.02 (active)
GGAUCAUACUAGAAGACUATT against TREM1 | 0
